Compounds with a hit are over-represented: about 2.7% of the library has one in this group of screens.
PREPL inhibitor – human PREPL enzyme inhibition | recombinant PREPL, fluorescence polarization activity-based probe | inhibition, % at 5.96 µM | 0.68% of 320,000 active; in the data active = inhibition above about 43%
ANO1 block – mouse TMEM16A channel inhibition, primary screen; AID 588511; HEK293 TMEM16A/YFP iodide influx fluorescence, ionomycin; Q8BHY3; normalized B-score (activity score, 25-100; higher = stronger inhibition) at 10 µM; 1.2% of 310,000 active;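 active = ratio plate-corrected score three or more library SD toward inhibition, starting fluorescence score within five deviations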;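 also: score derived from kinetic fluorescence span divided by baseline fluorescence per well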
FID counter – fluorescent intercalator displacement, NS3 helicase counter-screen. inhibition, % at 7.9 µM. 0.17% of 290,000 active. AID 1845. DNA fluorescent intercalator displacement, fluorescence; in the data active = inhibition above about 37%;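 also: higher means more ethidium bromide displaced from hairpin DNA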
TMEM16A act – mouse TMEM16A channel activation, primary screen. 0.3% of 340,000 active. HEK293 TMEM16A/YFP-H148Q/I152L, iodide quench fluorescence; active compounds read low. B-score at 10 µM. AID 623877. Q8BHY3;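 active = fluorescence-ratio B-score plate-corrected deviation score at least 3 library SD below zero, with starting fluorescence score within 5 deviations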;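 also: channel opened by trigger with iodide after compound preincubation; score built on the fluorescence ratio of max minus min over baseline; more negative score means more quench and so TMEM16A activation or potentiation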
PP1 counter – PP1-alpha (human) inhibition in PP5 counter-screen. purified PP1alpha, OMFP fluorescence. inhibition, % at 6.7 µM. 0.9% of 320,000 active. AID 2235;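 active = inhibition above the mean inhibition of all tested compounds plus 3 SD, computed separately for each screening campaign, cut at about 15% in these data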
PP5 primary – inhibitors of human protein phosphatase 5 (PP5). inhibition, % at 6.7 µM. AID 1987. 0.18% of 320,000 active. purified PP5c, OMFP substrate fluorescence. P53041;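 active = inhibition above the campaign's mean inhibition across all tested compounds plus 3 SD, cut at about 9.5% in these data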
Target sequence (P53041 whole entry, looked up): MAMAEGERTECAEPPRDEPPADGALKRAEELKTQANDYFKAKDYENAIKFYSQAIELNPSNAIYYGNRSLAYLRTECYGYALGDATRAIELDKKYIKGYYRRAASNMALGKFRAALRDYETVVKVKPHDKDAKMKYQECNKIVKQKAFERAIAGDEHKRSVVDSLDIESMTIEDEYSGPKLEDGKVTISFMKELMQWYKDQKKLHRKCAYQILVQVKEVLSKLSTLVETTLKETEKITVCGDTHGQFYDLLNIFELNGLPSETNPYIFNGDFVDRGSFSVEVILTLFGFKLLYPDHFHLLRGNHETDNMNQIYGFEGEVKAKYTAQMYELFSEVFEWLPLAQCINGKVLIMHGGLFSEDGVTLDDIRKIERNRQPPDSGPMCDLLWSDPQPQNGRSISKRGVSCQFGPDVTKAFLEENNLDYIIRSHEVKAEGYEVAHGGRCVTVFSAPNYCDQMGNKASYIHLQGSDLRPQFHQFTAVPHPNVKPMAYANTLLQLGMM
Of the large screens only hits and unclear results are named; the others gave an inactive call; ! = not confirmed by another sample.

O=C(CN1C(=O)NC2(CCCCCC2)C1=O)N1CCN(c2ccccc2)CC1	none (no result: ANO1 block, FID counter)
Cc1cc(=O)[nH]c(SCC(=O)Nc2nc(-c3ccccc3)cs2)n1	none
Cc1c(C)c2cccnc2c2ncccc12	PP1 counter 16 (no result: ANO1 block, FID counter)
CC1CN(S(=O)(=O)c2ccc(C(=O)N(CCCN(C)C)c3nc4cc5c(cc4s3)OCCO5)cc2)CC(C)O1 (stereo unspecified)	none (no result: FID counter)
O=C(N/N=C/c1cc(Br)c(O)c(Br)c1)c1cc2c(ccc3ccccc32)o1	ANO1 block 100 (no result: PREPL inhibitor, PP1 counter, PP5 primary)
Cc1ccccc1OCc1nnc(SCC(=O)Nc2ccc3nc(SCC(=O)NC(C)(C)C)sc3c2)n1C	ANO1 block 100
Nc1ccc2nc3c(=O)n(CCc4ccccc4)c(=O)[nH]c3nc2c1	TMEM16A act -6.58
O=C(C1CCN(c2ccc(N3CCOCC3)nn2)CC1)N1CCN(c2ccc(F)cc2)CC1	PREPL inhibitor 65.2
CCN(CC)CCn1nc2c3c(cccc3c1=O)-c1ccccc1-2	FID counter 40
COc1cccc(NC(=O)CN(C)C(=O)c2cc3ccccc3cc2OC)c1	TMEM16A act -34.1 (no result: ANO1 block, FID counter)
COC(=O)CCC(=O)OC1(C)C(=O)C2=COC(c3ccc(OC)cc3)=CC2=C(Br)C1=O (stereo unspecified)	none (no result: FID counter, TMEM16A act)
CCCCCc1ccc(OCCOCCn2c[n+](C)c3ccccc32)c(CCCCC)c1	FID counter 37 (no result: PREPL inhibitor, ANO1 block, PP1 counter, PP5 primary)
Cc1ccc(S(=O)(=O)c2c(N)n(Cc3ccco3)c3nc4ccccc4nc23)cc1C	ANO1 block 25
COc1cc2nc(CN3CCN(S(=O)(=O)c4ccccc4)CC3)[nH]c(=O)c2cc1OC	none (no result: PREPL inhibitor, ANO1 block, FID counter, PP1 counter, PP5 primary)
CC(C)Cc1ccc([C@H](C)C(=O)O)cc1	none (no result: FID counter)
CNC(=S)N1N=C(c2cccs2)CC1c1ccc(OC)cc1 (stereo unspecified)	none
O=S(=O)(NN1CCOCC1)c1cc(Cl)cc(Cl)c1O	none
COc1cccc(OC)c1C(=O)NNC(=O)c1cccc(COc2ccc3c(c2)CCC3)c1	ANO1 block 25
CCN(CC)CCn1c2ccccc2c2cnc(N)c(C#N)c21	FID counter 50
COc1ccc(OC)c(/C=C2\SC(N3CCCC(C)C3)=NC2=O)c1 (stereo unspecified)	ANO1 block 100
CCN(CC)c1ccc(S(=O)(=O)Nc2cc(Cl)ccc2Cl)cc1NC(=S)NC(=O)C1CCCC1	PP1 counter 15
CCOCCCn1c(=O)c2ccccc2n2c(=S)[nH]nc12	none
Oc1c(Br)cc(Br)cc1CNc1ccc(F)cc1	none
CC(=O)c1ccc(N2CCN(C(=O)Nc3ccc(C)cc3)CC2)cc1	none
CCOc1ccc(S(N)(=O)=O)cc1-c1nc2c(C(C)(C)C)nn(C)c2c(=O)[nH]1	none
Cc1cccc2c(C(=O)N3CCN(C(=O)c4ccco4)CC3)cc(-c3cccc(Br)c3)nc12	ANO1 block 100
COC(=O)C(C)NC(=S)N1CCN(c2c(F)cc3c(=O)c(C(=O)O)cn(C4CC4)c3c2OC)CC1C (stereo unspecified)	PP1 counter 16.0
CC(=O)NCCNC(=O)c1ccc(NC2=NC3CS(=O)(=O)CC3S2)cc1 (stereo unspecified)	TMEM16A act -12
CN(C)CCCN(Cc1cc2cc3c(cc2[nH]c1=O)OCO3)C(=S)Nc1ccccc1	FID counter 47
O=C(Cn1c(NCCCO)nc2ccccc21)c1ccc(Cl)cc1	none
CCOC(=O)/C=C1\Nc2ccccc2OC1=O	none
O=C(NCc1cccnc1)c1cn(CCc2ccccc2)nn1	ANO1 block 25
Cn1c(=O)cc(SCC(=O)NCc2ccco2)c2ccccc21	none
Cc1cc(C)nc(SCc2nnc(SCC(=O)Nc3ccc(Cl)c(C(F)(F)F)c3)o2)n1	ANO1 block 100
Cc1ccc(NC(=O)CSc2ncnc3ccccc23)cc1S(=O)(=O)N1CCOCC1	ANO1 block 25
COc1ccc(N2CCN(S(=O)(=O)CC34CCC(CC3=O)C4(C)C)CC2)cc1 (stereo unspecified)	none
CCCOc1cccc(-c2nn(-c3ccccc3)cc2/C=C(\C#N)C(=O)NCCCn2ccnc2)c1	none
O=C(COc1ccccc1)N/N=C/c1sc(=O)n(Cc2cccc(C(=O)O)c2)c1Cl	none
Cc1cc(OCc2cc(C(=O)N3CCN(CC4CC4)CC3)no2)cc(C)c1Cl	none
O=C(CSc1nc2ccc([N+](=O)[O-])cc2[nH]1)NC1CCCCCC1	ANO1 block 100
C=C1CCN(c2ccc(C(=O)NCCC)cc2[N+](=O)[O-])CC1	TMEM16A act -6.4 (no result: FID counter)
CCC1([N+](=O)[O-])COC(c2ccc(Cl)cc2)OC1 (stereo unspecified)	none (no result: PREPL inhibitor, ANO1 block, FID counter, PP1 counter, PP5 primary)
CC(NC(=S)NC1CCCCC1)c1ccccc1 (stereo unspecified)	none
O=C(NC1CCN(C(=O)Nc2ccc(F)cc2)CC1)c1ccc(F)cc1	TMEM16A act -5.21
COC/C=C/C1=CC2=CC(=O)C(C)(OC(=O)c3cnc4ccccc4n3)C(=O)C2=CN1CC(C)C (stereo unspecified)	none (no result: FID counter)
O=[N+]([O-])c1ccc(O)c(Nc2ncnc3ccc(Br)cc23)c1	ANO1 block 100
Cc1ccc(C2=NC(C(F)(F)F)(C(F)(F)F)c3c(n(-c4ccc(F)cc4)c(=O)[nH]c3=O)N2)cc1	none
CC(=O)OC1COC(OC2C(O)C(C)OC(OC3C(OC4CCC5(C)C(CCC6(C)C5CC=C5C7CC(C)(C)CCC7(C(=O)O)CCC56C)C4(C)CO)OCC(O)C3O)C2O)C(O)C1OC(C)=O (stereo unspecified)	ANO1 block 100 (no result: TMEM16A act)
CCOc1ccc(C2Nc3cccc4cccc(c34)N2)cc1OC	none
CCCC(c1nnnn1Cc1cccs1)N1CCN(c2nc3ccccc3s2)CC1 (stereo unspecified)	TMEM16A act -12.9
CCCc1[nH]n(-c2ccc([N+](=O)[O-])cc2)c(=O)c1C=NCCCn1ccnc1	none
NC(=O)CC(NC(=O)c1ccccc1)c1ccc(N2CCC(Cc3ccccc3)CC2)c([N+](=O)[O-])c1 (stereo unspecified)	PP1 counter 17.0
Oc1c(Br)cc(Br)cc1CNc1cnc2ccccc2c1	ANO1 block 25
Cc1cc(SCC(=O)N/N=C/c2ccc(C(=O)O)cc2)nc2ccccc12	none
C=CCOc1ccc(C2C(C(=O)c3ccc(C)o3)=C(O)C(=O)N2Cc2cccnc2)cc1 (stereo unspecified)	PP1 counter 23
CC(C)C(=O)N1CCN(c2ccccc2NC(=S)NC(=O)/C=C/c2ccco2)CC1	none (no result: ANO1 block, FID counter, PP1 counter, PP5 primary)
CC(=NCCCn1ccnc1)c1c(-c2ccccc2)[nH]n(-c2nc3ccccc3s2)c1=O	PP1 counter 16.7
CN(C)CCCN(Cc1cc2cc3c(cc2[nH]c1=O)OCO3)C(=S)Nc1cccc(Cl)c1	none
COc1cccc(Nc2ncnc3sccc23)c1	none
N#CC(C#N)=C1C=CC=CN1/C(=C\c1ccccc1Cl)C(=O)c1ccccc1	TMEM16A act -8.37
CC1CCC(NC(=O)C2CC(=O)N(c3ccc(Cl)cc3)C2)CC1 (stereo unspecified)	none

From PubChem
